The record followed here is PubChem BioAssay (Tox21).

“And” between values parts separate entries of the source, which are not always exact repeats. Equal values may be shown once. Records with an inconclusive call do not appear. Where a call stands in place of a potency, no number is given. The source made the active and inactive calls. The call rests on the fitted dose curve; in most records, active means well fitted cell-killing curve with a large enough effect in the repeat runs; inconclusive means weak or mixed curves, or effect the other way; inactive means flat fitted curve, though single readings scatter.
Potency means the concentration at half of the fitted maximal effect.

This assay in a line: cAMP Responsive Elements (CRE) small molecule agonists, cell-based qHTS assay: qHTS cell viability counter screen (AID 2060914).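 Further: viability read after 3 h of compound exposure; nearly all actives have a fitted effect of over 50% in size.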 To be noted: CRE-bla HEK293T viability, CellTiter-Glo luminescence, 5 h; series mostly up to 92.4 µM. Summed up:
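CRE-bla HEK 293T cells, plated 18 h at 37 °C, were exposed to compounds for 3 h at 37 °C/5% CO2. Viability was then measured in the same wells by CellTiter-Glo luminescence after 30 min at room temperature.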
(In general: In qHTS, concentration-response curves come from the screen itself.)
For `Clc1ccc2c(c1)C(N1CCNCC1)=Nc1ccccc1O2`, the Potency entry was “inactive”.
Turning to `O=c1c(-c2ccc(O)cc2)coc2cc(O)cc(O)c12`, the Potency result is “inactive”.
As for `CC[C@H](C)COC(=O)/C=C/c1ccc(N=Cc2ccc(OC)cc2)cc1`, the Potency entry is “inactive”.
Turning to `CCCC(=O)O`, the Potency result was “inactive”.
The same measure for `Clc1nc(C(Cl)(Cl)Cl)c(Cl)c(Cl)c1Cl`: “inactive”; for `CC1(C)Oc2ccc(C#N)cc2[C@@H](N2CCCC2=O)[C@@H]1O`: “inactive”.
Consider `CCCCCC#CC(=O)OC`, for which the Potency entry was “inactive”.
With `CC(O)CN(CCCN(C)C)CCCN(C)C` (stereo not given), the Potency result is “inactive”.
The same measure for `CN(C)c1cccc(O)c1`: “inactive”; for `CCOC(=O)c1ccc(OC(=O)CCCCCN=C(N)N)cc1`: “inactive”; for `CC(CN)CCCN` (stereo not given): “inactive”.
The same measure for `OCC1CC2CC1C1CCC(CO)C21` (stereo not given): “inactive”.
`CCCCCCCCCCn1cc[n+](CCCCCCCCCC)c1C`: the Potency was 48.6 µM (active).
The entry for `CO[C@@H]1[C@@H](O[C@@H]2O[C@H](C)[C@@H](O[C@H]3C[C@@](C)(O)[C@@H](O)[C@H](C)O3)[C@H](N(C)C)[C@H]2O)[C@@H](CC=O)C[C@@H](C)[C@@H](O[C@@H]2CC[C@H](N(C)C)[C@@H](C)O2)/C=C/C=C/C[C@@H](C)OC(=O)C[C@H]1OC(C)=O` is “inactive”; for `O=S(=O)(O)c1ccc2nc(-c3ccccc3)[nH]c2c1` it is 29.1 µM (active) and 21.1 µM (active).
Consider `FC(F)(F)/C(=N\OCC1OCCO1)c1ccc(Cl)cc1`, for which the Potency result is “inactive”.
As to `NC(N)=NC(=O)c1nc(Cl)c(N)nc1N`, the Potency result is “inactive”.
Regarding `CCC(CO)CO`, the Potency entry is “inactive”.
For the compound `C=C(C)C(=O)OCCC[Si](Cl)(Cl)Cl`, the Potency result was “inactive”.
The same measure for `CCCCOCCOCCOC(=O)CCCCC(=O)OCCOCCOCCCC`: “inactive”.
Take `CCCCCCCCCCc1ccccc1`: the Potency entry is “inactive”.
Turning to `Cc1ccc(S(=O)(=O)NC2CCCCC2)cc1`, the Potency result was “inactive”.
The same measure for `Nc1ccc2cc(S(=O)(=O)O)ccc2c1`: “inactive”; for `C[C@@H]1CC[C@H]2C(C)(C)[C@H]3C[C@@]12CC[C@@]3(C)O`: “inactive”; for `Cc1c(C(=O)O)c(O)cc2c1C(=O)c1c(O)c([C@@H]3O[C@H](CO)[C@@H](O)[C@H](O)[C@H]3O)c(O)c(O)c1C2=O`: “inactive”.
Take `CC(=C(CCOC(=O)C(C)C)SSC(CCOC(=O)C(C)C)=C(C)N(C=O)Cc1cnc(C)nc1N)N(C=O)Cc1cnc(C)nc1N`: the Potency result is “inactive”.
`Cc1cccc(Nc2ccccc2)c1`: the Potency result is “inactive”.
Turning to `CCc1ccc(O)c(C(C)(C)C)c1`, the Potency result was “inactive”.
The same measure for `CCC(=O)O[C@]1(C(=O)SCF)[C@H](C)C[C@H]2[C@@H]3C[C@H](F)C4=CC(=O)C=C[C@]4(C)[C@@]3(F)[C@@H](O)C[C@@]21C`: “inactive”; for `C[CH2][Ge]([Cl])([CH2]C)[CH2]C`: “inactive”.
With `O=C(O)c1cccnc1C(=O)O`, the Potency result was “inactive”.
The same measure for `Nc1nc2ccc([N+](=O)[O-])cc2s1`: “inactive”; for `C/C=C/c1ccc(O)c(OC)c1`: “inactive”; for `C(=C(c1ccccc1)c1ccccc1)c1ccccc1`: “inactive”.
Turning to `CCN(CC)CCOc1ccc(/C(=C(\Cl)c2ccccc2)c2ccccc2)cc1`, the Potency result is “inactive”.
The entry for `Cc1ccc2ccccc2c1[N+](=O)[O-]` is “inactive”; for `CCOC(=O)CN` it is “inactive”; for `Cc1cc2c(OCC(CNC(C)(C)C)OC(=O)c3ccccc3)cccc2[nH]1` (stereo not given) it is “inactive”.
The same measure for `C[N+](C)(C)CCO`: “inactive”; for `O=c1[nH]c(=O)n([C@H]2C[C@H](O)[C@@H](CO)O2)cc1Br`: “inactive”.
